From PMC4336329 (PLoS ONE, 2015) come the findings set out here.

The structures appear in SMILES notation. The campaign covered roughly 310,000 compounds. About 14,000 (4.5%) showed an effect of 50% or more. The effect is printed as a negative number. Only a selection was taken, and strong results are over-represented in it overall.
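Note: peak tail current of the secondary pulse compared with the same well before compound.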

For the experiment, the target named is human ether-à-go-go-related gene (hERG) potassium channel (human, UniProt Q12809). Briefly: primary screen, population patch clamp on CHO cells stably expressing hERG; higher = less effect of the substance.
Sequence of human ether-à-go-go-related gene (hERG) potassium channel (Q12809 whole entry, looked up): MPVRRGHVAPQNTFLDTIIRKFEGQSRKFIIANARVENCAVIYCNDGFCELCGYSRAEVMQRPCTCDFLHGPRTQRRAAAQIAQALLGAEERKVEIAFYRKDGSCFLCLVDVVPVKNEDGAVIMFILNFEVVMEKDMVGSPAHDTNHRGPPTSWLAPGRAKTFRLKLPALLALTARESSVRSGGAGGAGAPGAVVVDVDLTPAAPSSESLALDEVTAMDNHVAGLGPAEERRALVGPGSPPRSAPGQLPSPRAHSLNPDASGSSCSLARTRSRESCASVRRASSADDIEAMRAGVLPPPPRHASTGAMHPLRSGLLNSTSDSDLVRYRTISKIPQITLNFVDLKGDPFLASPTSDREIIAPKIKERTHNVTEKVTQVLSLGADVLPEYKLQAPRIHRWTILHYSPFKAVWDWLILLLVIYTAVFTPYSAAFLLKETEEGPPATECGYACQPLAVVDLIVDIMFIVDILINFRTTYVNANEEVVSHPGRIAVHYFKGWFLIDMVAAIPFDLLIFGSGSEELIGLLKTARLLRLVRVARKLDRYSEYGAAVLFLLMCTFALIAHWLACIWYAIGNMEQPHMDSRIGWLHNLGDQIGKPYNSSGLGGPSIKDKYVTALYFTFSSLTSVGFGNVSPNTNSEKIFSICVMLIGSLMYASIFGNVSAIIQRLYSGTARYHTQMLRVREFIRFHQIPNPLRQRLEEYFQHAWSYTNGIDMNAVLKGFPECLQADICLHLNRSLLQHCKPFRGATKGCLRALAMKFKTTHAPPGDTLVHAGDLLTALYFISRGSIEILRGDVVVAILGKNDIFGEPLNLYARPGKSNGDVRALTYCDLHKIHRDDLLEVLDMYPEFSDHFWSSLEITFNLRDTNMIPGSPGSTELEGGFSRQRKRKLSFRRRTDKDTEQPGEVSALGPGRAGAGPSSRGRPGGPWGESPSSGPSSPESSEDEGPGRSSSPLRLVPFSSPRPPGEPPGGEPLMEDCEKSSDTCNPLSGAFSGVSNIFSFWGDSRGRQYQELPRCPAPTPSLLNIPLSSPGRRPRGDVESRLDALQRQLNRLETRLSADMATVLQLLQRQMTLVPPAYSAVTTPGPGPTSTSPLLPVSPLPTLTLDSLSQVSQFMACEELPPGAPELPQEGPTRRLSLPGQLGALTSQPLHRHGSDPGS
On to `CCCNS(=O)(=O)c1ccc(CCC(=O)N2CCOCC2)cc1`, for which the “hERG current change (%, negative = inhibition) at 10uM” value is on record as 3.77%. Take `Cc1ccc(C)c(NC(=S)N(Cc2cccc(Br)c2)CC2CCC(C(=O)O)CC2)c1` (stereo not shown): the “hERG current change (%, negative = inhibition) at 10uM” value is 2.11%. Take `OC(CSc1ccc(F)cc1)CN1CCN(c2ccccc2)CC1` (stereo not shown): the “hERG current change (%, negative = inhibition) at 10uM” value was -41.7%. In the case of `Cn1ncc(Cl)c(Oc2ccc(C(C)(C)C)cc2)c1=O`, the “hERG current change (%, negative = inhibition) at 10uM” value was found to be -26%. Then `Cl.O=C(c1ccco1)N1CCN(C(c2ccccc2Cl)c2nnnn2Cc2ccco2)CC1` (stereo not shown), with -65.1%; and `COCCn1c(N)c(N(Cc2ccccc2)C(=O)c2ccc3ccccc3c2)c(=O)[nH]c1=O`, with 7.55%. With `Br.COC(=O)CN1C(C)=Nc2ccc(Br)cc2C1c1ccccc1` (stereo not shown) the figure was -49.1%. Then `O=C(Cn1c(=O)n(Cc2ccc(F)cc2)c(=O)c2ccccc21)NCC1CCCO1` (stereo not shown), with -2.66%; and `COc1ccc(N2CCN(C(=O)CSc3ncccc3-c3nc4ccccc4[nH]3)CC2)cc1`, with -53.4%.

On to `COc1ccc2c(c1)c(C(=O)CN1CCN(Cc3ccccc3)CC1)c(C)n2C`, for which the “hERG current change (%, negative = inhibition) at 10uM” value is recorded as -29.8%. For the compound `COc1ccc(S(=O)(=O)N2CCCCCC2)cc1C(=O)NCc1ccc(C)cc1`, the “hERG current change (%, negative = inhibition) at 10uM” value was -29.1%.

As to `O=C(c1ccccc1-n1cccc1)N1N=C(C(F)F)CC1(O)C(F)F` (stereo not shown), the “hERG current change (%, negative = inhibition) at 10uM” value is listed as -63.2%. On to `C=CCNCCOCCOc1ccc(Cl)cc1C(C)(C)C.O=C(O)C(=O)O`, for which the “hERG current change (%, negative = inhibition) at 10uM” value came out at 11.2%. In the case of `Cn1cc(CN2CCCC(C(=O)c3cc(F)ccc3F)C2)c2ccccc21` (stereo not shown), the “hERG current change (%, negative = inhibition) at 10uM” value was determined as -31.1%. With `Cc1nc2sccn2c(=O)c1S(=O)(=O)N1CCN(c2ccccc2)CC1`, the “hERG current change (%, negative = inhibition) at 10uM” value is recorded as -11.2%.

As for `CCN1CCN(C(=O)/C(=C/c2cccs2)NC(=O)c2ccc(C)c(C)c2)CC1`, the “hERG current change (%, negative = inhibition) at 10uM” value is reported as -75.6%. Then `CCOCC(=O)Nc1c(C(=O)N2CCN(c3ncccn3)CC2)oc2ccccc12`, with -21.4%. Regarding `CCOC(=O)c1cnc(SC)nc1Oc1cccc(NS(=O)(=O)c2ccccc2)c1`, the “hERG current change (%, negative = inhibition) at 10uM” value is 16.1%. Then `Cn1c(=O)c2c(nc(Sc3ccccc3N)n2C)n(C)c1=O`, with 11.4%. With `Cc1ccccc1NC(=O)c1nn(C)c(C(=O)Nc2ccccc2C)c1[N+](=O)[O-]` the figure was 0.0696%; with `COc1ccccc1CN1CC(=O)N2CSC[C@H]2C1=O`, 10.3%.

As for `Cc1ccc(CSc2[nH]c(=O)ncc2C)cc1`, the “hERG current change (%, negative = inhibition) at 10uM” value is 10.7%.

Consider `O=C(NCCCN1CCCC1)c1ccc(CS(=O)(=O)c2ccc(Cl)cc2)o1`, for which the “hERG current change (%, negative = inhibition) at 10uM” value was -6.15%.

With `Cn1c(N2CCN(C(=O)Nc3ccc(C(F)(F)F)cc3)CC2)nc2ccccc21`, the “hERG current change (%, negative = inhibition) at 10uM” value was determined as -41.3%. `Cc1ccc(CSc2nc3c(c(=O)[nH]2)C(c2ccncc2)C2=C(CCCC2=O)N3)cc1` (stereo not shown): the “hERG current change (%, negative = inhibition) at 10uM” value is 9.42%. For `Cc1cc(Br)ccc1NC(=O)c1cnc(N2CCN(c3ccccn3)CC2)c2ccccc12`, the “hERG current change (%, negative = inhibition) at 10uM” value is 10%. Consider `c1coc(CNc2nc(-c3ccncc3)cs2)c1`, for which the “hERG current change (%, negative = inhibition) at 10uM” value was found to be -3.17%. Then `O=C(CN1CCN(C(=O)CNC(=O)c2ccc3c(c2)OCO3)CC1)Nc1ccccc1Cl`, with -49.3%; and `Cc1ccc2nc(SCc3cn4c(C)cc(C)nc4n3)[nH]c2c1`, with -20.9%; and `O=C(NCCN1CCN(C(=O)c2ccc([N+](=O)[O-])cc2)CC1)C(=O)NCc1ccccc1`, with -78.9%. As to `CCS(=O)(=O)NCC(c1cccnc1)N1CCN(c2ccccc2F)CC1` (stereo not shown), the “hERG current change (%, negative = inhibition) at 10uM” value is given as -3.19%. Turning to `CCCCCN(C(=O)CCC(=O)OC(C)C(=O)NC1CCCCC1)c1c(N)n(CCCC)c(=O)[nH]c1=O` (stereo not shown), the “hERG current change (%, negative = inhibition) at 10uM” value is given as 16.1%. `Cc1ccc2nc(CSc3nnc(-c4ccco4)n3-c3ccccc3)cc(=O)n2c1`: the “hERG current change (%, negative = inhibition) at 10uM” value is listed as -21.1%. With `C/C=C/c1ccc(OCCN2C(=O)NC(C)(C)C2=O)c(OC)c1`, the “hERG current change (%, negative = inhibition) at 10uM” value is recorded as 6.58%.

Regarding `CCOC(=O)c1cnc2c(cnn2C)c1NCCCn1ccnc1`, the “hERG current change (%, negative = inhibition) at 10uM” value was found to be -35.9%. In the case of `O=C(Nc1ccccn1)N1CCOCC1`, the “hERG current change (%, negative = inhibition) at 10uM” value is listed as 15.1%. `O=C(C1CCN(S(=O)(=O)c2ccc(Cl)cc2)CC1)N1CCN(c2ccccn2)CC1`: the “hERG current change (%, negative = inhibition) at 10uM” value was -64.7%.

Turning to `O=S1(=O)CCO[C@H]2Cc3ccccc3[C@H]2N1Cc1cccc(Cl)c1`, the “hERG current change (%, negative = inhibition) at 10uM” value is given as -28.4%.

Regarding `Cn1c(Nc2ccc(F)cc2)nc2ccccc21`, the “hERG current change (%, negative = inhibition) at 10uM” value is -51.7%. With `CCOP(=O)(OCC)c1nc(-c2ccc(Br)cc2)oc1N1CCCCC1` the figure was -65.3%. Turning to `COc1ccccc1Nc1nc(N)nc(CN2CCN(c3ccccc3F)CC2)n1`, the “hERG current change (%, negative = inhibition) at 10uM” value amounted to -35.9%. With `Nc1nc(NCc2ccccc2)nc(NCc2ccccc2)c1[N+](=O)[O-]`, the “hERG current change (%, negative = inhibition) at 10uM” value was 16.2%. On to `COc1ccc(C(=O)NCc2ccccc2OC)cc1`, for which the “hERG current change (%, negative = inhibition) at 10uM” value was -10.3%. For the compound `C=CCN1C(=O)c2ccc(C(=O)N3CCN(S(=O)(=O)c4cccc(Cl)c4)CC3)cc2C1=O`, the “hERG current change (%, negative = inhibition) at 10uM” value is -14.8%. Then `CC1CN(CC(=O)Nc2ccc(S(N)(=O)=O)cc2)CC(C)O1` (stereo not shown), with -52%; and `CCCNC(=O)CSc1nccn1Cc1ccco1`, with 0.203%.
